HCMV inh: blocks human cytomegalovirus replication; HFF cells, HCMV-luciferase reporter, 72 h; active compounds read low; activity change, negative = inhibition, % at 57.5 µM; hit rate 4.5% among 410,000; in the data active means activity change below about -60%; inconclusive means no clear call, values can overlap the other calls; inactive means above about -39%
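After 16 h attachment at 37C, HFF cells received test compound and HCMV-luciferase (1 PFU/cell); reporter luminescence read 72 h later, data normalized against buffer-only and known inhibitor Salinomycin.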
VACV Venus inh: vaccinia inhibition (Venus reporter); Vaccinia virus Venus reporter expression, fluorescence; hit rate 0.46% among 330,000; AID 720580; Potency, µM (titrated, usually from 36.5 µM), actives largely listed as inhibitors; calls by dose curve; tested in A549 cells; further: nearly all actives have a fitted effect of over 30% in size
HCV inh: inhibitors of hepatitis C virus infection | Huh7.5.1 HCVcc-Cre infection, luciferase reporter, 44 h | Potency, µM (doses to about 41.8 µM), most hits filed as inhibitors | hit rate 3.4% among 340,000; active means well fitted inhibition curve with a large enough effect; inconclusive means small, poorly fitted or top-dose-only effect, or another doubt; inactive means no such curve, though single readings can be large or run the other way
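1,000 cells/well; 4 h culture; + compound; + HCVcc-Cre (~0.5 moi); 44 h; luciferase substrate, RT 15 min; read 15 sec.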
VACV mCherry inh: inhibitors of vaccinia virus infection (mCherry reporter signal); Vaccinia virus mCherry reporter infection, fluorescence; Potency, µM (top dose mostly 36.5 µM), actives largely listed as inhibitors; hit rate 0.63% among 310,000; calls by dose curve; tested in A549 cells; further: nearly all actives have a fitted effect of over 35% in size
LASV entry inh: inhibitors of Lassa virus binding or cell entry; hit rate 1.2% among 300,000; Potency, µM (titrated, usually from 37.9 µM), hits mostly inhibitors; Lassa virus pseudotype entry inhibition, cell reporter; calls by dose curve; tested in HEK293 cells; further: nearly all actives have a fitted effect of over 50% in size
Marburg entry inh: Marburg virus entry inhibition; Potency, µM (titrated, usually from 37.8 µM), hits mostly inhibitors; Marburg virus pseudotyped entry inhibition, cell reporter; hit rate 1.8% among 300,000; AID 540276; calls by dose curve; tested in HEK293 cells
Large screens that a line does not name were inactive; ! = a repeat was not active. Hits are enriched below; roughly 7.8% of the tested compounds scored in any of these assays.

Cn1cc(SCC(=O)N2CCOCC2)c2ccccc21	none (no result: LASV entry inh, Marburg entry inh)
O=C(c1ccccc1F)N1CCN(S(=O)(=O)c2ccc3ccccc3c2)CC1	none (no result: VACV Venus inh, VACV mCherry inh, LASV entry inh, Marburg entry inh)
COc1cc(CNC2CCCC2)cc(Cl)c1OCc1ccccc1F	HCMV inh inconclusive, VACV Venus inh 15.8µM, HCV inh 10µM, VACV mCherry inh inconclusive, LASV entry inh inconclusive, Marburg entry inh inconclusive
COc1ccc(N2C(c3ccsc3)=Cc3cc4c(cc3C2c2c[nH]c3ccccc23)OCO4)cc1 (stereo not drawn)	HCMV inh -95.1 (no result: HCV inh, LASV entry inh, Marburg entry inh)
N#C/C(=N\Nc1ccc([N+](=O)[O-])cc1)C(N)=S	HCMV inh -95, HCV inh 10µM, LASV entry inh inconclusive, Marburg entry inh inconclusive
CCc1cccc(CC)c1NC(=O)Cn1nnc2sc3c(c2c1=O)CCCC3	none (no result: HCV inh)
CCCn1nc(NC(=O)c2ccco2)c2cc3ccccc3nc21	HCV inh 35.5µM, LASV entry inh inconclusive, Marburg entry inh inconclusive (no result: VACV Venus inh, VACV mCherry inh)
Cc1ccc(-c2nnc(NCc3nc4ccccc4[nH]3)c3ccccc23)cc1S(=O)(=O)N(C)C	HCV inh inconclusive, LASV entry inh 18µM, Marburg entry inh inconclusive
CC1(Cc2ccc(F)cc2)C(=O)Nc2c(Cl)cccc21 (stereo not drawn)	HCMV inh inconclusive, VACV Venus inh inconclusive (no result: HCV inh, LASV entry inh, Marburg entry inh)
COc1ccccc1CC1(C)C(=O)Nc2c(Cl)cccc21 (stereo not drawn)	HCMV inh -72.8 (no result: HCV inh, LASV entry inh, Marburg entry inh)
O=C(O)c1cccc2c1C(=O)c1ccc(-c3ccc(F)cc3F)cc1S2(=O)=O	HCMV inh -61.5 (no result: LASV entry inh, Marburg entry inh)
CCOC(=O)Cn1c(-c2ccccc2)nc2ccccc2c1=O	HCMV inh -95
COC(=O)C(C)Sc1nc(NCc2ccccc2)nc(N(C)C)n1 (stereo not drawn)	HCV inh 3.16µM
Cc1nc(SCC(=O)N2CCN(c3ccccc3)CC2)c2oc3ccccc3c2n1	HCV inh 10µM, LASV entry inh inconclusive (no result: VACV mCherry inh)
Cc1ccc(NC(=O)c2cccs2)cc1[N+](=O)[O-]	HCV inh 7.94µM
O=C(c1ccc([N+](=O)[O-])o1)N1CCN(c2nc3c(F)cc(F)cc3s2)CC1	HCV inh 0.562µM, Marburg entry inh inconclusive
CN1CCN(c2ccc(Cl)cc2NC(=O)c2cc(=O)[nH]c3ccccc23)CC1	HCMV inh -98.4 (no result: VACV Venus inh, VACV mCherry inh, LASV entry inh, Marburg entry inh)
COc1cc(CNCCc2ccccc2)ccc1OCC(=O)NC(C)(C)C	Marburg entry inh 11.2µM
Fc1ccc(Nc2nc(-c3ccncc3)nc3ccccc23)cc1F	HCV inh 11µM, Marburg entry inh 7.1µM (no result: VACV Venus inh, VACV mCherry inh)
Cc1ccc(C(=O)NC(=S)Nc2ccc(NC(=O)c3cccs3)cc2)cc1[N+](=O)[O-]	HCMV inh -78.3
CCc1nc(SCC(=O)N2CCCc3ccccc32)c2oc3ccccc3c2n1	HCV inh 11µM, LASV entry inh 18µM, Marburg entry inh inconclusive (no result: VACV Venus inh, VACV mCherry inh)
CC(Sc1nc(-c2ccccc2)c(C#N)c(=O)[nH]1)C(=O)Nc1ccc(F)cc1 (stereo not drawn)	none (no result: HCV inh)
O=c1[nH]cnc2c1cnn2Cc1ccccc1Cl	none (no result: VACV Venus inh, VACV mCherry inh, LASV entry inh, Marburg entry inh)
O=C1Nc2cc(C(=O)NCCCN3CCCC3)ccc2S/C1=C/c1cccc(Cl)c1	VACV Venus inh inconclusive, VACV mCherry inh inconclusive (no result: HCV inh, LASV entry inh, Marburg entry inh)
COc1ccc(-c2cc(C(F)(F)F)nc(SCC(=O)NCCc3ccc(OC)c(OC)c3)n2)cc1	none (no result: HCV inh)
Cc1cc(C)cc(OC(C)C(=O)Nc2nonc2-c2ccc(Br)cc2)c1 (stereo not drawn)	HCMV inh -62.0 (no result: HCV inh)
Fc1ccc(N=C2NN=C(c3cc(F)ccc3F)CS2)cc1	VACV Venus inh inconclusive, HCV inh inconclusive, VACV mCherry inh inconclusive, LASV entry inh inconclusive, Marburg entry inh inconclusive
CCn1c(SCC(=O)N2CCN(c3ccccc3)CC2)nnc1-c1cc2cc(Cl)ccc2o1	HCMV inh -80, HCV inh inconclusive
CN(CC(=O)Nc1cccc(F)c1)C(=O)c1sccc1-c1ccccc1	HCV inh inconclusive
CCOC(=O)c1cccc(-n2nnc3c(sc4nc(C)c(Br)c(C)c43)c2=O)c1	HCMV inh inconclusive (no result: HCV inh)
Cn1cccc1/C=C1\C(=O)NC(=O)N(Cc2ccccc2)C1=O	HCMV inh -65.3
O=C(Nc1ccc(Oc2ccc(Cl)cc2)c(Cl)c1)c1cc(I)cc(I)c1O	HCMV inh inconclusive, VACV Venus inh inconclusive, HCV inh 32µM (no result: LASV entry inh, Marburg entry inh)
CCCCN(CCCC)C(=O)c1c[nH]c2ccc(S(=O)(=O)Nc3cccc(Cl)c3C)cc2c1=O	none (no result: HCV inh, Marburg entry inh)
Cc1c(Cl)cccc1NC(=S)NC1CCN(Cc2ccccc2)CC1	HCMV inh -91, HCV inh inconclusive, VACV mCherry inh inconclusive, LASV entry inh inconclusive, Marburg entry inh 16µM
Fc1ccccc1Oc1nc(-c2ccncc2)nc2ccccc12	HCV inh 0.56µM (no result: VACV Venus inh, VACV mCherry inh, LASV entry inh, Marburg entry inh)
C=CCOc1ccc(CNC(C)(C)CO)cc1OC	none (no result: VACV mCherry inh)
COc1ccc(-n2nc3ccc(N)cc3n2)cc1	none (no result: HCV inh, LASV entry inh, Marburg entry inh)
Cc1ccc(NC(=O)C[n+]2cc(-c3ccccc3)n3c2CCC3)c(C)c1	HCMV inh inconclusive
COCCN1C(=O)NC(CCc2ccccc2)C(C(C)=O)=C1C (stereo not drawn)	none (no result: HCMV inh, VACV Venus inh, HCV inh, VACV mCherry inh, LASV entry inh)
CCN1CCCC1CNC(=O)c1ccc2c(c1)NC(=O)/C(=C\c1ccc(OC)c(OC)c1)S2 (stereo not drawn)	HCV inh 0.79µM (no result: VACV Venus inh, VACV mCherry inh, LASV entry inh, Marburg entry inh)
CCN(CC)c1ccc(NC(=O)c2c(C)nn(-c3ccc(F)cc3)c2-n2cccc2)c(C)c1	none (no result: HCV inh, Marburg entry inh)
Cc1ccccc1C(=O)N1CCN(c2ccc(NC(=O)c3ccco3)cc2)CC1	Marburg entry inh inconclusive
CCOC(=O)CNC(=O)Cn1cnc2c(nnn2-c2ccc(F)cc2)c1=O	Marburg entry inh inconclusive (no result: VACV Venus inh, VACV mCherry inh)
COc1cccc(CNC(=O)c2ccc3c(c2)N(C)C(=O)C2CCCCN32)c1 (stereo not drawn)	none (no result: HCV inh, Marburg entry inh)
CCCOc1ncnc2c1[nH]c1ccc(C)cc12	HCV inh 12.6µM (no result: HCMV inh, VACV Venus inh, VACV mCherry inh, LASV entry inh, Marburg entry inh)
CCCOC(=O)Cn1c(=O)c2cc3c(=O)n(CC(=O)OCCC)c(=O)c3cc2c1=O	HCMV inh -72
O=C1CCC2CCCCC2O1 (stereo not drawn)	none (no result: HCMV inh, VACV Venus inh, HCV inh, VACV mCherry inh, LASV entry inh)
CCc1ccc2[nH]c3nc(SCC(=O)NNC(=O)c4ccc(C(C)(C)C)cc4)nnc3c2c1	HCMV inh -105.9, HCV inh inconclusive, LASV entry inh inconclusive, Marburg entry inh 4.61µM (no result: VACV Venus inh, VACV mCherry inh)
CCOC(=O)c1ccc(N=c2sc(C(=O)OC)cc(=O)n2-c2ccc(C(=O)OCC)cc2)cc1	HCV inh 10µM
